Data: PubChem BioAssay AID1851 (National Center for Advancing Translational Sciences (NCATS), 2009)
Among all 16,000 compounds or so, about 2,600 (16%) were called active. Inconclusive results (about 20%) are left out. The call rests on the fitted dose curve; in most records, active means well fitted curve in the direction sought with a large enough effect; inconclusive means small, poorly fitted or top-dose-only effect, or effect the other way; inactive means no such curve, though single readings can be large or run the other way. A selection follows.
On the % scale 0 is the no-effect control and ±100 the full control effect.

What follows are compounds tested against Cytochrome P450 2D6 (Homo sapiens) (UniProt P10635) (assay: Cytochrome panel assay with activity outcomes). Details: recombinant CYP, pro-luciferin dealkylation, luminescence, p450-cyp2d6; series mostly up to 57.1 µM.
Chain of Cytochrome P450 2D6 (Homo sapiens) (P10635 whole entry, looked up): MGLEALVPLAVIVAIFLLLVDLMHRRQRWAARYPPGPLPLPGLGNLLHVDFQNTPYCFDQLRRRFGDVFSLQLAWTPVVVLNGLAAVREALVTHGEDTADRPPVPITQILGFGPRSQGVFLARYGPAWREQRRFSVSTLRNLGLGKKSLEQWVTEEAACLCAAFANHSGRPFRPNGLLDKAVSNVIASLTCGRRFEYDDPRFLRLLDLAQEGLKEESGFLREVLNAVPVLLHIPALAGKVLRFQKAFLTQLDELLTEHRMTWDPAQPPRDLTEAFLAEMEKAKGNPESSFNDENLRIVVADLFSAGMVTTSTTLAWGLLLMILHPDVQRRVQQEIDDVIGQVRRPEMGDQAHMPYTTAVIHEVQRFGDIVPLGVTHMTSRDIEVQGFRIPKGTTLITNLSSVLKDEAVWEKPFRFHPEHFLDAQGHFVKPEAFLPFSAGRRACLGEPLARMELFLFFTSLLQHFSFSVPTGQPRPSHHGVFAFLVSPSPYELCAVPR
In the case of `CN1CCN(C2CC(=O)N(Cc3ccc(N4CCCC4=O)cc3)C2=O)CC1` (configuration not stated), the AC50 is reported as “inactive”. `CN1CCC2(CC1)CCN(C(=O)c1cc(C(F)(F)F)cc(C(F)(F)F)c1)CC2` was tested, and the AC50 was “inactive”. With `Cc1cc(N2CCN(C)CC2)n2nc(-c3ccc(Cl)cc3)nc2n1` the activity, negative = inhibition was 15% [at 11.4 µM] (inactive). With `O=C(c1ccccc1)[C@@H]1O[C@H]1c1ccc(-c2ccccc2)cc1` the AC50 was “inactive”. `Cc1ccccc1-c1ccc2ncnc(N(C)C)c2c1` was tested, and the AC50 was 20 µM (active). With `Cc1ccc(NC(=O)NNC(=O)Cn2nc(-c3ccccc3)c(-c3ccccc3)c(C#N)c2=O)cc1` the AC50 was “inactive”. For `N[C@](CC1c2ccccc2Oc2ccccc21)(C(=O)O)[C@@H]1C[C@@H]1C(=O)O`, the AC50 was “inactive”. `Oc1cc2c(cc1O)[C@H](c1ccccc1)CNCC2` was tested, and the AC50 was “inactive”. `O=C(CSc1c[nH]c2ccccc12)N1CCOCC1` was tested, and the AC50 was “inactive”. In the case of `COc1ccc(/C(C#N)=C/c2c(-c3ccc(Cl)cc3)nc3c(C)cccn23)cc1`, the AC50 is reported as “inactive”. In the case of `Cc1ccccc1C(=O)N1CCc2ccccc2C1`, the AC50 is reported as “inactive”. For `CC(C)C(=O)Nc1ccc(C(=O)NNC(=O)C(c2ccccc2)c2ccccc2)cc1`, the AC50 was “inactive”. In the case of `C[C@@H]1/C=C\CC(=O)OC[C@H](C)C(=O)N[C@@H](C)C(=O)OC1`, the activity, negative = inhibition is reported as -1.56% [at 11.4 µM] (inactive). `CCOC(=O)c1sc(NC(C)=O)nc1-c1ccccc1` was tested, and the AC50 was “inactive”. `N=C1SCC(=O)N1c1nc(-c2ccccc2)cs1` was tested, and the AC50 was “inactive”. In the case of `CCOc1c2ccc(C(=O)NCCc3cccs3)cc2nn1CC`, the AC50 is reported as 2.24 µM (active). `Cc1ccccc1C(=O)NNC(=O)c1ccoc1C` was tested, and the AC50 was “inactive”. With `COC(=O)C(C)Sc1nc2c(cnn2-c2ccc(C)cc2)c(=O)[nH]1` (configuration not stated) the AC50 was “inactive”. With `Cc1ccccc1N1CCN(S(=O)(=O)C[C@@]23CC[C@H](C[C@H]2NC(=O)[C@@H](N)CCS(C)(=O)=O)C3(C)C)CC1` the AC50 was “inactive”. In the case of `CC(C)=CCC/C(C)=C/CO/N=C1/C[C@@H](O)[C@@H](O)[C@@H]2[C@H]3C(=O)N(c4ccc(F)cc4F)C(=O)[C@@H]3CC[C@@H]12`, the activity, negative = inhibition is reported as 8.95% [at 11.4 µM] (inactive). `Cc1noc(C)c1COc1ccc(C(=O)NCC2CCCO2)cc1` (configuration not stated) was tested, and the AC50 was “inactive”. With `CCOc1ccc(N(C(=O)/C=C/C(=O)Nc2cc(C)on2)C(C(=O)NC2CCCC2)c2ccccc2C)cc1` (configuration not stated) the AC50 was 14.1 µM (active). For `COc1ccc(NC(=O)CSc2ccc3c4c(cccc24)C(=O)c2ccccc2-3)cc1`, the AC50 was “inactive”. For `COc1ccccc1-c1nccc(NCc2ccccc2)n1`, the AC50 was 3.98 µM (active). For `Cc1ccc(N=Nc2c(O)ccc3cc(S(=O)(=O)O)ccc23)cc1`, the activity, negative = inhibition was 4.81% [at 11.4 µM] (inactive). With `CCCS(=O)(=O)N1CCCC(C(=O)NCCN2CCC(Cc3ccccc3)CC2)C1` (configuration not stated) the AC50 was 0.501 µM (active). In the case of `CC(=O)c1[nH]c(C)c(C(C)=O)c1C`, the AC50 is reported as “inactive”. In the case of `COc1ccc(-c2nc(-c3ccccc3)c(-c3cc([N+](=O)[O-])ccc3C)[nH]2)cc1O`, the AC50 is reported as 28.2 µM (active). `O=C(/C=C/c1ccco1)NC(=S)Nc1ccc(N2CCOCC2)c(Cl)c1` was tested, and the AC50 was “inactive”. For `COc1ccc(C2N=C(N)N=C(N)N2c2ccccc2OC)cc1OC` (configuration not stated), the AC50 was 7.08 µM (active). In the case of `CC[C@@H]1CN2CCc3cc(OC)c(OC)cc3[C@H]2C[C@@H]1C[C@H]1NCCc2cc(OC)c(OC)cc21`, the AC50 is reported as “inactive”. With `CCOC(=O)C(=CNc1cccc(C)c1C)C(=O)OCC` the AC50 was 1.58 µM (active). In the case of `CCOC(=O)C1=C(C)N=C2c3ccccc3C(=O)C2C1c1ccc(Cl)cc1` (configuration not stated), the AC50 is reported as 15.8 µM (active). For `CN1CCN(c2ncc3nc(-c4cccs4)c(=O)n(C[C@H]4CCCO4)c3n2)CC1`, the AC50 was “inactive”. In the case of `COc1ncc2nc(C)c(=O)n(-c3ccccc3)c2n1`, the AC50 is reported as “inactive”. For `Cc1ccc(C(=O)N/C(=C\c2ccc([N+](=O)[O-])cc2)C(=O)NCCc2ccccc2)cc1`, the AC50 was “inactive”. `c1cncc(-c2nc(NCc3cccs3)c3ccccc3n2)c1` was tested, and the AC50 was 6.31 µM (active). `O=C1C2ON(c3ccccc3)C(c3ccncc3)C2C(=O)N1c1ccccc1` (configuration not stated) was tested, and the AC50 was “inactive”. For `C/C=C\C[C@H](C)[C@H](O)[C@H]1C(=O)N[C@@H](CC)C(=O)N(C)CC(=O)N(C)[C@@H](CC(C)C)C(=O)N[C@@H](C(C)C)C(=O)N(C)[C@@H](CC(C)C)C(=O)N[C@@H](C)C(=O)N[C@@H](C)C(=O)N(C)[C@@H](CC(C)C)C(=O)N(C)[C@@H](CC(C)C)C(=O)N(C)[C@@H](C(C)C)C(=O)N1C`, the AC50 was “inactive”. In the case of `c1ccc(CSc2nnc([C@@H]3CCCN3)o2)cc1`, the AC50 is reported as “inactive”. For `CCn1c2ccc(Cl)cc2c2nc3ccccc3nc21`, the AC50 was “inactive”. With `Cc1cc(C)nc(NS(=O)(=O)c2ccc(N)cc2)n1` the AC50 was “inactive”. `O=c1cc(CSc2nnc(-c3cccnc3)n2-c2ccccc2F)nc2sccn12` was tested, and the AC50 was “inactive”. `Cc1ccc(S(=O)(=O)Oc2ccc(/C=C(/NC(=O)c3ccccc3)C(=O)Nc3ccccc3)cc2)cc1` was tested, and the AC50 was “inactive”. For `Cc1cc(C)n(-c2cc(N3CCN(C(=O)c4ccc(C(C)(C)C)cc4)CC3)ccc2[N+](=O)[O-])n1`, the AC50 was “inactive”. With `CCC(CC)c1nnc(NC(=O)COc2ccc3c(C)cc(=O)oc3c2)s1` the AC50 was “inactive”. With `C/C(=N\NC(=S)Nc1ccc(F)cc1)C1CC1` the AC50 was “inactive”. `COC(=O)C(NC(=O)c1ccccc1)=C1C=C(C)OC(C)=C1` was tested, and the AC50 was “inactive”. For `O=C(c1cc(C(F)(F)F)cc(C(F)(F)F)c1)N1CCC[C@@]2(CCN(c3ncccn3)C2)C1`, the AC50 was “inactive”. With `O=C(NNC(=O)c1ccccc1-n1cccc1)c1ccc(Cl)c(Cl)c1` the AC50 was “inactive”. For `COc1ccccc1N1CCN(CCCNc2cc(=O)n(C)c(=O)n2C)CC1`, the AC50 was “inactive”. For `O=C(O)C(=O)/C=C(\O)c1ccc(Br)cc1`, the activity, negative = inhibition was -0.0145% [at 11.4 µM] (inactive). For `COc1ccc(-c2cc3ccccc3n2CC(O)CNCCO)cc1` (configuration not stated), the AC50 was 0.562 µM (active). `C[C@@](N)(Cc1ccc(O)c(O)c1)C(=O)O` was tested, and the AC50 was “inactive”. With `O=c1[nH]c(=O)n(Cc2ccco2)c2c1C(C(F)(F)F)(C(F)(F)F)N=C(CCC1CCCCC1)N2` the AC50 was “inactive”. `CCOc1ccc(-c2c(=O)n(OCc3ccccn3)c3ccccc3[n+]2[O-])cc1` was tested, and the AC50 was “inactive”. With `C=CC(=O)NC(C)(C)Cc1ccccc1` the AC50 was “inactive”. With `CC1(C)OC(=O)C(=CNc2cccc(O)c2)C(=O)O1` the AC50 was “inactive”. In the case of `Cc1ccc(-n2c3c(c(=O)[nH]c2=O)C(C(F)(F)F)(C(F)(F)F)NC(=O)N3)cc1`, the AC50 is reported as “inactive”. `COc1ccc(C(=O)N2CCC3(CCCN(C)C3)CC2)cc1` was tested, and the AC50 was “inactive”. In the case of `Cc1ccc2nc(NC(=O)CSc3nc4c(c(=O)n3C)SC(C)C4)sc2c1` (configuration not stated), the AC50 is reported as “inactive”. `Cc1cc(-c2c(C)[nH]n(-c3ccccc3)c2=O)n(-c2ccccc2)n1` was tested, and the AC50 was “inactive”. For `O=c1c(-c2ccc(F)cc2)nc2cnc(N3CCOCC3)nc2n1C[C@H]1CCCO1`, the AC50 was “inactive”. For `COc1ccc(C2/C(=C(/O)c3ccccc3)C(=O)C(=O)N2c2ccccn2)c(OC)c1` (configuration not stated), the AC50 was “inactive”. `O=C(CSCc1c(F)cccc1Cl)NCC1CCCO1` (configuration not stated) was tested, and the AC50 was “inactive”. With `NC(=O)N1c2ccccc2C=Cc2ccccc21` the AC50 was “inactive”. `CCOC(=O)C(=Cc1ccc(F)cc1)C(=O)OCC` was tested, and the AC50 was “inactive”.
